# Results from PubChem BioAssay AID1241 (SRMLSC, 2008).
# Hit rate of the full screen: of about 1,200 compounds, about 840 (70%) were called active. So high a share suggests a set chosen from earlier hits. These entries were drawn from the full list. Measured potencies and affinities stand elsewhere. Values without a mark were called inactive. No rule for the calls is given here.
# Test: compounds inducing NF-kB luciferase expression – cell-based, SH-SY5Y, dose response (AID 1241)
# Conditions: SH-SY5Y NF-kB promoter luciferase reporter; series mostly up to 30 µM; fold induction over control: at the top concentration
row,Compound,fold induction over control
1,Oc1ccc(-c2csc(Nc3ncccn3)n2)cc1O,5.94
2,CC(C)(C)c1ccc(OCCn2ccccc2=O)cc1,12.2
3,COc1ccc2oc(C(=O)c3ccccc3)c(N)c2c1,12
4,COc1ccc2[nH]c(-c3cccc(F)c3)cc(=O)c2c1,4.64
5,COc1ccc(C(=S)Nc2ccc(N(C)C)cc2)cc1,11.3
6,Cc1nc(-c2ccccc2)sc1-c1ccnn1C,12
7,Nc1ccccc1C#Cc1ccccc1,14.8
8,CCOC(=O)c1c(C)oc2c1c(C(c1cccnc1)N1CCCCC1)c(O)c1ccccc12 (stereo not given),8.46 [at 15 µM]
9,O=C(Nc1ccc(Cl)cc1F)c1ccccc1Br,8.66
10,CCOC(=O)c1cnc(SCCc2ccccc2)nc1N,10
11,O=C(O)c1cccc(N=NN2CCCCCC2)c1,14.9
12,O=C(O)c1cc(N/N=C/C=C/c2ccccc2)ccc1Cl,13
13,COc1ccccc1OCCN1CSC(=S)N(C)C1,0.41
14,CC(C)(C)c1ccc(/C=N/Nc2cccc(C(=O)O)c2)cc1,19.6
15,O=C(O)/C=C\C(=O)Nc1ccccc1C#Cc1ccc(Br)cc1,2.97
16,Cc1ccccc1Nc1nc2ccccc2s1,10.2
17,N=c1c(C(=O)NCc2ccccc2)cc2c(=O)n3ccccc3nc2n1Cc1ccco1,0.59
18,O=C(/C=C/Nc1cccc([N+](=O)[O-])c1)c1cccs1,9.94

row,Compound,fold induction over control
1,CCOc1ccc(NC(=O)c2ccccc2O)cc1,11.3
2,Cc1ccc(C(=O)N/N=C2\CCc3ccccc32)c(C)c1,9.87
3,CCCSc1nsc(NC(=O)CCC)n1,10.6
4,S=C(c1ccc(-c2ccc(Br)cc2)o1)N1CCCCC1,8.44
5,Nc1ncn(CC(=O)c2ccccc2)n1,1.01
6,CCc1ccc(C(=O)NC(=S)Nc2ccc3c(c2)OCCO3)cc1,11.4
7,COc1ccc(-c2nnc(SC(C)C(=O)Nc3cccc(Cl)c3)o2)cc1 (stereo not given),12
8,Cc1ccc(C(=O)/C=C/Nc2cccc([N+](=O)[O-])c2)o1,6.5
9,Cc1ccc(C(=O)CCNc2ccc(F)c(Cl)c2)o1,5
10,COc1cccc(-c2noc(-c3cccnc3)n2)c1,11.6
11,Cc1[nH]n(C(N)=S)c(=O)c1N=Nc1ccc2ccccc2c1,10.5
12,Cc1nn(-c2ccccc2)c(N)c1N=Nc1ccccc1,12.4
13,Nc1nc(Nc2cccc(F)c2)nc2ccccc12,13.6
14,COc1ccc(C2=NN(C(C#N)c3ccc(OC)c(OC)c3)C(c3ccccc3)C2)cc1 (stereo not given),2.52
15,Cc1cc2nc(-c3cccnc3SCC(=O)NCc3ccco3)[nH]c2cc1C,6.42
16,COc1cc(/C=C/C(=O)CC(=O)/C=C/c2ccc(O)c(OC)c2)ccc1O,1.1
17,COC(=O)CCCSc1nccn1-c1ccccc1,1.03
